{"source": "PubChem BioAssay (NCATS)", "note": "Inconclusive results are not listed. A number with no mark means an inactive call. Calls of active or inactive are those of the source. The call rests on the fitted dose curve; in most records, active means well fitted inhibition curve with a large enough effect; inconclusive means small, poorly fitted or top-dose-only effect; inactive means flat fitted curve, though single readings scatter. Potency means the concentration at half of the fitted maximal effect.", "data": [{"test_system": "P94_40", "test": "qHTS profiling for inhibitors of Plasmodium falciparum proliferation (AID 504749); further: nearly all actives have a fitted effect of over 60% in size;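 on activity, negative = inhibition: 0% = DMSO vehicle and full inhibition = artemisinin control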", "conditions": "P. falciparum in erythrocytes, SYBR Green DNA, 72 h; series mostly up to 28.7 µM; activity, negative = inhibition: at the top concentration", "method_in_brief": "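In a 72 h erythrocytic culture (37 C, humidified, 5% CO2) at 2.5% hematocrit and 0.3% starting parasitemia, compounds were tested; SYBR Green I in detergent lysis buffer stained parasite DNA overnight.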", "values": [{"smiles": "Cn1nnc2c(C(N)=O)ncn2c1=O", "activity, negative = inhibition": "13.7%"}, {"smiles": "N[C@@H](C(=O)N[C@@H]1C(=O)N2C(C(=O)O)=C(Cl)CS[C@H]12)c1ccccc1", "activity, negative = inhibition": "1.82%"}, {"smiles": "O=P(O)(O)C(O)(Cc1cccnc1)P(=O)(O)O", "activity, negative = inhibition": "9.42%"}, {"smiles": "NCCCC(O)(P(=O)(O)O)P(=O)(O)O", "activity, negative = inhibition": "8.99%"}, {"smiles": "CC(C)(C#N)c1cc(Cn2cncn2)cc(C(C)(C)C#N)c1", "activity, negative = inhibition": "7.84%"}, {"smiles": "Cc1ccnc2c1NC(=O)c1cccnc1N2C1CC1", "activity, negative = inhibition": "-11.6%"}, {"smiles": "O=C(O)c1cc(=O)[nH]c(=O)[nH]1", "activity, negative = inhibition": "1.78%"}, {"smiles": "Cc1ncc([N+](=O)[O-])n1CCO", "activity, negative = inhibition": "8.74%"}, {"smiles": "CCN(C)C(=O)Oc1cccc([C@H](C)N(C)C)c1", "activity, negative = inhibition": "3.97%"}, {"smiles": "COc1cc(NCc2ccc3nc(N)nc(N)c3c2C)cc(OC)c1OC", "Potency": "891 nM (active)"}, {"smiles": "COc1cc([C@@H]2c3cc4c(cc3[C@H](O)[C@H]3COC(=O)[C@H]23)OCO4)cc(OC)c1OC", "Potency": "2510 nM (active)"}, {"smiles": "C1CCC(C(CC2CCCCN2)C2CCCCC2)CC1", "note": "(centres undefined)", "Potency": "11200 nM (active)"}, {"smiles": "COc1ccc2cc3[n+](cc2c1OC)CCc1cc2c(cc1-3)OCO2", "Potency": "447 nM (active)"}, {"smiles": "CCn1cc(C(=O)O)c(=O)c2cc(F)c(N3CCNCC3)nc21", "activity, negative = inhibition": "-46.2% [at 12.8 µM]"}, {"smiles": "CCOCC(O)COc1ccc(NC(=O)CC[S+](C)C)cc1", "note": "(centres undefined)", "activity, negative = inhibition": "13.2%"}, {"smiles": "COC(=O)Nc1nc2ccc(Sc3ccccc3)cc2[nH]1", "activity, negative = inhibition": "9.19% [at 12.8 µM]"}, {"smiles": "CC(C)Cn1cnc2c(N)nc3ccccc3c21", "activity, negative = inhibition": "9.24%"}, {"smiles": "O=S(=O)(O)CCS", "activity, negative = inhibition": "8.95%"}, {"smiles": "CN(C)c1ccc(C(=C2C=CC(=[N+](C)C)C=C2)c2ccc(N(C)C)cc2)cc1", "Potency": "282 nM (active)"}, {"smiles": "CN1CCN(c2c(F)cc3c(=O)c(C(=O)O)cn(CCF)c3c2F)CC1", "activity, negative = inhibition": "17%"}, {"smiles": "NC(=O)N1c2ccccc2CC(=O)c2ccccc21", "activity, negative = inhibition": "-1.55%"}, {"smiles": "Nc1nc(N)nc(-c2cc(Cl)ccc2Cl)n1", "activity, negative = inhibition": "3.77%"}, {"smiles": "CCCN[C@H]1CCc2nc(N)sc2C1", "activity, negative = inhibition": "7.15%"}, {"smiles": "CN(CCOc1ccc(CC2SC(=O)NC2=O)cc1)c1ccccn1", "note": "(centres undefined)", "activity, negative = inhibition": "4.86%"}, {"smiles": "CCCc1cc(C(N)=S)ccn1", "activity, negative = inhibition": "15.8%"}, {"smiles": "C[C@]12C=CC(=O)C=C1CC[C@@H]1[C@@H]2C(=O)C[C@@]2(C)[C@H]1CC[C@]2(O)C(=O)CO", "activity, negative = inhibition": "10.9%"}, {"smiles": "Nc1[nH]c(=O)ncc1F", "activity, negative = inhibition": "4.93% [at 12.8 µM]"}, {"smiles": "CC(C)(Sc1cc(C(C)(C)C)c(O)c(C(C)(C)C)c1)Sc1cc(C(C)(C)C)c(O)c(C(C)(C)C)c1", "activity, negative = inhibition": "6.42% [at 12.8 µM]"}, {"smiles": "N=C(N)c1ccc(OCCCCCOc2ccc(C(=N)N)cc2)cc1", "Potency": "1410 nM (active)"}]}]}
